# Results: PubChem BioAssay (EPA / NIEHS)
# Records with an inconclusive call do not appear. Activity calls are given as the source filed them. The calls were made as follows: active = hit-call score of the fitted dose curve at least 0.9, where 1 is the maximum; inconclusive = response in the unintended direction; inactive = score below 0.9.
# Assays:
# [1] = target: human AKT serine/threonine Kinase 1 (AKT1), AKT1 (gene 207) (UniProt P31749); assay: NVS_ENZ_hAKT1: NovaScreen (NVS) Enzymatic Assay for human AKT serine/threonine Kinase 1 (AKT1) (AID 2283138)
# Procedure, shortened: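 Recombinant human AKT1 with a specific substrate, product separated by electrophoretic mobility shift, read after 1 h. Compounds at 25 uM in duplicate, then concentration-response up to 50 uM for hits; inhibition relative to DMSO.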
# CDK2 (gene 1017) = CDK2 (gene 1017) (UniProt P24941); assay: NVS_ENZ_hCDK2: NovaScreen (NVS) Enzymatic Assay for human Cyclin-Cependent Kinase 2 (CDK2) (AID 2283144)
# Procedure, shortened: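 Cell-free recombinant human CDK2 with fluorescent substrate, product separated by electrophoretic mobility shift; 1 hr read. Primary screen at 25 uM in duplicate, actives retested in concentration-response up to 50 uM; loss of signal versus DMSO.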
# [2] = target: human Colony Stimulating Factor 1 Receptor (CSF1R), CSF1R (gene 1436) (UniProt P07333); assay: NVS_ENZ_hCSF1R: NovaScreen (NVS) Enzymatic Assay for human Colony Stimulating Factor 1 Receptor (CSF1R) (AID 2283150)
# Procedure, shortened: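 Cell-free recombinant human CSF1R kinase with fluorescent substrate, product separated by electrophoretic mobility shift; read 1 h after dosing. Primary screen at 25 uM in duplicate, actives then in concentration-response up to 50 uM, relative to DMSO.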
# [3] = target: human Dual Specificity Protein Phosphatase 3 (DUSP3), DUSP3 (gene 1845) (UniProt P51452); assay: NVS_ENZ_hDUSP3: NovaScreen (NVS) Enzymatic Assay for human Dual Specificity Protein Phosphatase 3 (DUSP3) (AID 2283152);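 also: phosphatase activity of recombinant human DUSP3 on a fluorogenic substrate without cells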
# Procedure, shortened: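 Cell-free assay with recombinant human DUSP3 and fluorogenic substrate, read by fluorescence intensity. Primary screen ran duplicate at 25 uM; actives followed up in concentration series; loss of signal versus DMSO scored.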
# [4] = target: human Beta-secretase (BACE), BACE1 (gene 23621) (UniProt P56817); assay: NVS_ENZ_hBACE: NovaScreen (NVS) Enzymatic Assay for human Beta-secretase (BACE) (AID 2283140);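 also: hits are inhibitors that reduce fluorescent substrate signal versus DMSO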
# Procedure, shortened: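 Cell-free assay of recombinant Sf9-expressed human BACE with fluorescent substrate, read by fluorescence intensity after 1 h. Primary screen in duplicate at 25 uM; actives then run in concentration series; loss of signal relative to DMSO.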
# [5] = target: human Caspase 5 (CASP5), CASP5 (gene 838) (UniProt P51878); assay: NVS_ENZ_hCASP5: NovaScreen (NVS) Enzymatic Assay for human Caspase 5 (CASP5) (AID 2283137)
# Method: NVS_ENZ_hCASP5 is a biochemical, single-readout assay that uses extracted gene-proteins from E. coli in a cell-free assay. Measurements were taken 2 hours after chemical dosing in a 96-well plate.NVS_ENZ_hCASP5 is one of one assay component(s) measured or calculated from the NVS_ENZ_hCASP5 assay. It is designed to make measurements of enzyme activity, a form of enzyme reporter, as detected with fluorescence intensity signals by Fluorescence technology.Data from the assay component NVS_ENZ_hCASP5 was analyzed into 1 assay endpoint. This assay endpoint, NVS_ENZ_hCASP5, was analyzed in the positive analysis fitting direction relative to DMSO as the negative control and baseline of activity. Using a type of enzyme reporter, loss-of-signal activity can be used to understand changes in the enzymatic activity as they relate to the gene CASP5. Furthermore, this assay endpoint can be referred to as a primary readout, because this assay has produced multiple assay endpoints where this one serves a enzymatic activity function. To generalize the intended target to other relatable targets, this assay endpoint is annotated to the protease intended target family, where the subfamily is cysteine protease.
# Binding assays used specific radioligands (tritiated, iodinated) with non-radioactive competitive displacement ligands in agonist or antagonist protocols (as indicated) and various reference compounds and inhibitors to titrate specific binding to receptors and transporters. Most enzyme assays (CYPs, kinases, phosphatases, proteases, HDACs) used recombinant protein and specific substrates (fluorescence mostly, some colorimetric and radioactive) and inhibitors, followed by a biochemical separation of substrate and product. All assays for the biochemical HTS were initially run in duplicate at a single concentration (10 uM for CYP450 assays and 25 uM for all others). Assay-chemical combinations meeting a pre-defined threshold (e.g., 30% inhibition and other criteria defined below) were then run in singleton concentration-response format with maximum concentration of 20 uM for CYPs and 50 uM for all others. Each assay was run with positive and negative controls, and concurrent controls on every plate. The follow-up (secondary) screen tested active chemical-pairs in concentration series, as well as a few additional assays not tested in the primary screen, some selected negative inactives, and several cases re-run in the concentration series for confirmatory purposes.
# [6] = target: human AKT serine/threonine Kinase 2 (AKT2), AKT2 (gene 208) (UniProt P31751); assay: NVS_ENZ_hAKT2: NovaScreen (NVS) Enzymatic Assay for human AKT serine/threonine Kinase 2 (AKT2) (AID 2283141)
# Procedure, shortened: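 Cell-free fluorescence/electrophoretic mobility shift readout of recombinant human AKT2 activity, 1 h after chemical dosing. Duplicate primary screen at 25 uM, then singleton concentration-response up to 50 uM; loss of signal versus DMSO baseline.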
# [7] = target: human Caspase 8 (CASP8), CASP8 (gene 841) (UniProt Q14790); assay: NVS_ENZ_hCASP8: NovaScreen (NVS) Enzymatic Assay for human Caspase 8 (CASP8) (AID 2283146)
# Procedure, shortened: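 E. coli-expressed enzyme was used in a cell-free fluorogenic substrate assay read 1 h after dosing. Loss of signal was scored relative to DMSO, and the primary screen was run in duplicate at 25 uM.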
# [8] = target: human Caspase 4 (CASP4), CASP4 (gene 837) (UniProt P49662); assay: NVS_ENZ_hCASP4: NovaScreen (NVS) Enzymatic Assay for human Caspase 4 (CASP4) (AID 2283143)
# Procedure, shortened: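 The cell-free assay used E. coli-expressed enzyme with a fluorogenic substrate, read 2 h after dosing. Signal loss was scored versus DMSO. Screening was in duplicate at 25 uM, then singleton concentration-response up to 50 uM.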
# [9] = target: human Casein Kinase 1-delta (CK1D), CSNK1D (gene 1453) (UniProt P48730); assay: NVS_ENZ_hCK1D: NovaScreen (NVS) Enzymatic Assay for human Casein Kinase 1-delta (CK1D) (AID 2283148)
# Procedure, shortened: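 Recombinant human CK1-delta, cell-free; fluorescent substrate with electrophoretic mobility-shift separation of product, read 1 h after dosing. Single 25 uM duplicate screen, then concentration-response up to 50 uM; loss of signal vs DMSO.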
# Sequence of human Caspase 4 (CASP4), CASP4 (gene 837) (P49662 whole entry, looked up): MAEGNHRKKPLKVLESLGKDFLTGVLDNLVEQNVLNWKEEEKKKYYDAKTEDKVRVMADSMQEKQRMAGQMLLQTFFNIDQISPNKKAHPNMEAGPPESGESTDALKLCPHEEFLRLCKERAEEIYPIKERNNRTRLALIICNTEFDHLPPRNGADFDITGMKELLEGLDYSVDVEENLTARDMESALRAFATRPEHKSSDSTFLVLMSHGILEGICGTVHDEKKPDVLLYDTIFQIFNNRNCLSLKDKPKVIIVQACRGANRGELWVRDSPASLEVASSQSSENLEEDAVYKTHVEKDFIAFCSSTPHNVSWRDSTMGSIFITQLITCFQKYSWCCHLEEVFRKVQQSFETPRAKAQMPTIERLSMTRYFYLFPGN
# Sequence of human Caspase 5 (CASP5), CASP5 (gene 838) (P51878 whole entry, looked up): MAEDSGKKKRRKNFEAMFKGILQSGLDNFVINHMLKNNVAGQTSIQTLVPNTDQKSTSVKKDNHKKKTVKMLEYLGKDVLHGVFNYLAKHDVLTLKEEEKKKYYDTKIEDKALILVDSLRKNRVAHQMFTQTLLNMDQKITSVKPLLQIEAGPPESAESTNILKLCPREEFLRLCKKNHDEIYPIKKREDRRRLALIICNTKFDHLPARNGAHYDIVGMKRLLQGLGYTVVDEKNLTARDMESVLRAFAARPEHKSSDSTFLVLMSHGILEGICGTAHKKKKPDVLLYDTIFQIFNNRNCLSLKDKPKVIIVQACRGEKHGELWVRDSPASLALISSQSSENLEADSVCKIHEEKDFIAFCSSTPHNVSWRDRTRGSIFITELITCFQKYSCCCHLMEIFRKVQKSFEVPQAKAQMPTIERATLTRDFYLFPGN
# Sequence of human AKT serine/threonine Kinase 1 (AKT1), AKT1 (gene 207) (P31749 whole entry, looked up): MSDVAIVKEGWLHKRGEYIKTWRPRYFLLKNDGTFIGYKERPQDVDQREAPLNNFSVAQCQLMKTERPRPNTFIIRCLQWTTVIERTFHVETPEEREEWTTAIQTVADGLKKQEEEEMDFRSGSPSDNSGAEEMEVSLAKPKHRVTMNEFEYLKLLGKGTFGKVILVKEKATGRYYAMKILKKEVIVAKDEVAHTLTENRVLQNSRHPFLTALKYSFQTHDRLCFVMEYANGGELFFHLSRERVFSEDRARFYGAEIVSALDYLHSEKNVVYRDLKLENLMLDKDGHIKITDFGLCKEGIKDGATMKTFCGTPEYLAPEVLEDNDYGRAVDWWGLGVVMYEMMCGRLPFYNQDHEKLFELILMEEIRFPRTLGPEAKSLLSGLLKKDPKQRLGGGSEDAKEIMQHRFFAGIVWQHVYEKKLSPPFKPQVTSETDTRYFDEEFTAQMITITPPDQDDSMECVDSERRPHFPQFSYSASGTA
# Sequence of human Beta-secretase (BACE), BACE1 (gene 23621) (P56817 whole entry, looked up): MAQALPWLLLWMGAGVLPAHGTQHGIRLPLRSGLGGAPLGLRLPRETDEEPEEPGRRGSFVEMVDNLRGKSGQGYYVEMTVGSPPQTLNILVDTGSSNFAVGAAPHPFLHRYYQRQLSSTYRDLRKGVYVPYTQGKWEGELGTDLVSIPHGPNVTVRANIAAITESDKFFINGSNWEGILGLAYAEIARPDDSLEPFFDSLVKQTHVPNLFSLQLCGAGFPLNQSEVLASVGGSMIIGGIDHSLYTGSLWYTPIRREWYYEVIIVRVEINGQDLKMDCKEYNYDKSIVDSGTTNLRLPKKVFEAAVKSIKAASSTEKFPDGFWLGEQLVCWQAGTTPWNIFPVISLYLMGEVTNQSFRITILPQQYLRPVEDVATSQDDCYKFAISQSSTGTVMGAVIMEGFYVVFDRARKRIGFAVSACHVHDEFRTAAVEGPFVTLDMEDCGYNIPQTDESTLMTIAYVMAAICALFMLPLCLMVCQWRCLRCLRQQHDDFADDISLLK
# Sequence of human AKT serine/threonine Kinase 2 (AKT2), AKT2 (gene 208) (P31751 whole entry, looked up): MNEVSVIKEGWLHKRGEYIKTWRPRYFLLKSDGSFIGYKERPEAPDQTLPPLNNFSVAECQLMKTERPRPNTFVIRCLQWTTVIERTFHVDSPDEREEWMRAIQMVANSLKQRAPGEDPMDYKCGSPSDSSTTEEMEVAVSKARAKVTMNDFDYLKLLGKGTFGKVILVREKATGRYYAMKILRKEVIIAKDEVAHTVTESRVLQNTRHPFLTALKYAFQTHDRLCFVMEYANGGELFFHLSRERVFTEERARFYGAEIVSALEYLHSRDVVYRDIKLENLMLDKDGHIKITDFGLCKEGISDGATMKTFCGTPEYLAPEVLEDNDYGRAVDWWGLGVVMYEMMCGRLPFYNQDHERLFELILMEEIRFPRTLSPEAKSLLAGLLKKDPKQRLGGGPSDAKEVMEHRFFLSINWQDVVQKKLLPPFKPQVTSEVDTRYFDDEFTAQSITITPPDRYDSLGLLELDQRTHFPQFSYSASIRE
# Sequence of human Casein Kinase 1-delta (CK1D), CSNK1D (gene 1453) (P48730 whole entry, looked up): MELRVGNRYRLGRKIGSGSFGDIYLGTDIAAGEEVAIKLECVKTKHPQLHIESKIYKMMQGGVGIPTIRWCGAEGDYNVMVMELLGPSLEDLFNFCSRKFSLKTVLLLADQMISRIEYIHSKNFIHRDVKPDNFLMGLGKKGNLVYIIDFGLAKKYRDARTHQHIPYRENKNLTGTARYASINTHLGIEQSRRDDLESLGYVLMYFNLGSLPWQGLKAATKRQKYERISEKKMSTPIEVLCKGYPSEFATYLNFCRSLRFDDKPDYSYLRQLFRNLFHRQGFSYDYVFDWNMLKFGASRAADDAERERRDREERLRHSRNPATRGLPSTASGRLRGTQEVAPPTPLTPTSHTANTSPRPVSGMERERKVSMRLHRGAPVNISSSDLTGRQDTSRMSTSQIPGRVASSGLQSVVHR
# Sequence of human Dual Specificity Protein Phosphatase 3 (DUSP3), DUSP3 (gene 1845) (P51452 whole entry, looked up): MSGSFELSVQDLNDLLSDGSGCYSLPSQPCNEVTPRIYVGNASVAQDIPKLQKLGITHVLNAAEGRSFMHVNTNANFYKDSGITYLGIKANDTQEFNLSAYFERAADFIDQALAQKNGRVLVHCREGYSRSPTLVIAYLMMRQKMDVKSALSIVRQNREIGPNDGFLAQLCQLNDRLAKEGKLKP
# Sequence of human Colony Stimulating Factor 1 Receptor (CSF1R), CSF1R (gene 1436) (P07333 whole entry, looked up): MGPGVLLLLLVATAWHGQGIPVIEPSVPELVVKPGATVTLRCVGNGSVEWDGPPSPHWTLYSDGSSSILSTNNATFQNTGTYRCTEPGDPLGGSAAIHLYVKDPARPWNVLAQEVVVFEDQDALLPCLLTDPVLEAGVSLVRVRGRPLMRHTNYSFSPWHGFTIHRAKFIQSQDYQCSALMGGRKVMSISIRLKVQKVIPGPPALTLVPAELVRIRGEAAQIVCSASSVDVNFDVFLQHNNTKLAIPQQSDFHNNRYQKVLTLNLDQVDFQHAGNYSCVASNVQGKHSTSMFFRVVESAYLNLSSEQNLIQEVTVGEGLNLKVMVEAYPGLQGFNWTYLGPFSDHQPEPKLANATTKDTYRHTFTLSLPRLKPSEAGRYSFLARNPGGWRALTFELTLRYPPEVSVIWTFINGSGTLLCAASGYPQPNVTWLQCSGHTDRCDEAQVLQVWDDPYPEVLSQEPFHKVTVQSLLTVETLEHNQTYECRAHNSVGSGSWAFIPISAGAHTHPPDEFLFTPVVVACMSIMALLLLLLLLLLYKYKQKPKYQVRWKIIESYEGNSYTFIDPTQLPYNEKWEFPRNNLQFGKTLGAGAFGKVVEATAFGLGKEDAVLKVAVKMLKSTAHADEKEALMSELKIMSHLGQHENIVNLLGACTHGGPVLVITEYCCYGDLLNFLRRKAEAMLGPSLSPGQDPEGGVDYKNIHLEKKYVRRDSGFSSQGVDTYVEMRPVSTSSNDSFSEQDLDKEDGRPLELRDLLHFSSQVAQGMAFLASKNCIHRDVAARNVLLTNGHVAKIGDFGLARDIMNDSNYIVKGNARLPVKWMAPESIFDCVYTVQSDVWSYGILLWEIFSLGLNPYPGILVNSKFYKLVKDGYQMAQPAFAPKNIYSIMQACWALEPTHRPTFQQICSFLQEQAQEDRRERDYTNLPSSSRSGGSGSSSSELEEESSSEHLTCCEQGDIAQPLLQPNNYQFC
# Sequence of human Caspase 8 (CASP8), CASP8 (gene 841) (Q14790 whole entry, looked up): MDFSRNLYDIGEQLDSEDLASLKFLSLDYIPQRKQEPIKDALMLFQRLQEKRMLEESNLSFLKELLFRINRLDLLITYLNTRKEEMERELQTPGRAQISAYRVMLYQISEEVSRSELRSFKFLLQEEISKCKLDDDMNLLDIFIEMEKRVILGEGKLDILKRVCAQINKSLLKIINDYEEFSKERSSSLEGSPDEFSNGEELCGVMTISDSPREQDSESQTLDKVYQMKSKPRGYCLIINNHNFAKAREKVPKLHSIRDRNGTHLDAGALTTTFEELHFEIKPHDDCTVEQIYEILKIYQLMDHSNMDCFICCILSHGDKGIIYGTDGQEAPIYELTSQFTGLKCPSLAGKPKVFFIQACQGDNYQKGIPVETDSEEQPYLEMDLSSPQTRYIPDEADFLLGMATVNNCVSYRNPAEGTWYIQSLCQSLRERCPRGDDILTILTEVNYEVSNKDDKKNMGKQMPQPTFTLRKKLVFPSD
compound,measurement,setting,value
O=C(O)c1cc(N=Nc2ccc(S(=O)(=O)Nc3ccccn3)cc2)ccc1O,outcome,[1],inactive
same,outcome,CDK2 (gene 1017),inactive
same,outcome,[2],inactive
same,AC50,[3],14 µM (active)
CCCCCCc1ccc(O)cc1O,outcome,[4],inactive
Oc1ccc2c(c1)-c1ccccc1C2,AC50,[5],36.1 µM (active)
CC(C)CCCCCCCOC(=O)CCCCC(=O)OCCCCCCCC(C)C,outcome,[6],inactive
O=P(OC(CCl)CCl)(OC(CCl)CCl)OC(CCl)CCl,outcome,[5],inactive
same,AC50,[4],8.73 µM (active)
CC[C@H](C)C(=O)O[C@H]1C[C@@H](C)C=C2C=C[C@H](C)[C@H](CC[C@@H]3C[C@@H](O)CC(=O)O3)[C@H]21,outcome,[6],inactive
same,outcome,[7],inactive
CCc1cc(SCc2sc(-c3ccc(C(F)(F)F)cc3)nc2CN2CCN(c3ccc(OC)cc3)CC2)ccc1OCC(=O)O,AC50,[5],2.35 µM (active)
same,outcome,[8],inactive
O=C(OC[C@H]1O[C@@H](OC(=O)c2cc(O)c(O)c(OC(=O)c3cc(O)c(O)c(O)c3)c2)[C@H](OC(=O)c2cc(O)c(O)c(OC(=O)c3cc(O)c(O)c(O)c3)c2)[C@@H](OC(=O)c2cc(O)c(O)c(OC(=O)c3cc(O)c(O)c(O)c3)c2)[C@@H]1OC(=O)c1cc(O)c(O)c(OC(=O)c2cc(O)c(O)c(O)c2)c1)c1cc(O)c(O)c(OC(=O)c2cc(O)c(O)c(O)c2)c1,AC50,[5],0.136 µM (active)
same,AC50,[4],3.11 µM (active)
same,AC50,[3],3.95 µM (active)
CC(C)CC(C)(O)C#CC(C)(O)CC(C)C (centres undefined),outcome,[1],inactive
O=C1CCC(N2C(=O)c3ccccc3C2=O)C(=O)N1 (centres undefined),outcome,[4],inactive
CCOCCOCCOCCO,outcome,[1],inactive
Cn1cnc([N+](=O)[O-])c1Sc1ncnc2nc[nH]c12,outcome,[1],inactive
same,outcome,[6],inactive
CC(C)c1cccc(C(C)C)c1N1C(=O)c2ccc(O)cc2C1=O,outcome,[1],inactive
same,outcome,[7],inactive
NC(=O)NO,AC50,[1],16.5 µM (active)
Nc1nc2ncc(CNc3ccc(C(=O)N[C@@H](CCC(=O)O)C(=O)O)cc3)nc2c(=O)[nH]1,outcome,[4],inactive
same,AC50,[9],11.4 µM (active)
CCOc1cccc(-n2cc(C(=O)N3CCN(c4cc(C(=O)O)c5ccccc5c4)CC3)nc2-c2ccc(C)cc2)c1,AC50,[5],18.3 µM (active)
same,AC50,[4],10.5 µM (active)
same,outcome,[8],inactive
Nc1ccc(Nc2ccccc2)cc1,outcome,[5],inactive
same,outcome,[8],inactive
same,AC50,[3],7.11 µM (active)
Cc1c(-c2cccnc2)c2ccccc2n1CCCCC(=O)O,outcome,[4],inactive
O=C(O)c1cccc(Oc2ccccc2)c1,outcome,[1],inactive
same,outcome,[9],inactive
Cc1ccc(N)cc1O,outcome,[1],inactive
same,outcome,[9],inactive
same,outcome,[2],inactive
CNCc1ccc(NC(=O)c2c[nH]c3c2C(=O)CCC3)cc1,outcome,[4],inactive
CNS(=O)(=O)c1cc(C(=O)N2CCC(CCN3C4CCC3CC(n3c(C)nc5ccccc53)C4)(c3cccc(F)c3)CC2)c(Cl)cc1F (centres undefined),outcome,[8],inactive
CN(C)c1ccc(N=NS(=O)(=O)O)cc1,outcome,[8],inactive
C=CCCCCCCCCC(=O)O,outcome,CDK2 (gene 1017),inactive
COc1ccc2sc(C(=O)Nc3nnn[nH]3)c(OC(C)C)c2c1,AC50,CDK2 (gene 1017),10.1 µM (active)
CCC(C)(C)C(=O)O[C@H]1C[C@@H](C)C=C2C=C[C@H](C)[C@H](CC[C@@H]3C[C@@H](O)CC(=O)O3)[C@H]21,AC50,[3],12.1 µM (active)
